The target of assay [1] is T1, Aspartate--tRNA(Asp/Asn) ligase (Mycobacterium tuberculosis (strain ATCC 25618 / H37Rv)) (UniProt P9WFW3). Also: in the data most compounds retested in dose-response had high values.
T1 sequence (whole entry): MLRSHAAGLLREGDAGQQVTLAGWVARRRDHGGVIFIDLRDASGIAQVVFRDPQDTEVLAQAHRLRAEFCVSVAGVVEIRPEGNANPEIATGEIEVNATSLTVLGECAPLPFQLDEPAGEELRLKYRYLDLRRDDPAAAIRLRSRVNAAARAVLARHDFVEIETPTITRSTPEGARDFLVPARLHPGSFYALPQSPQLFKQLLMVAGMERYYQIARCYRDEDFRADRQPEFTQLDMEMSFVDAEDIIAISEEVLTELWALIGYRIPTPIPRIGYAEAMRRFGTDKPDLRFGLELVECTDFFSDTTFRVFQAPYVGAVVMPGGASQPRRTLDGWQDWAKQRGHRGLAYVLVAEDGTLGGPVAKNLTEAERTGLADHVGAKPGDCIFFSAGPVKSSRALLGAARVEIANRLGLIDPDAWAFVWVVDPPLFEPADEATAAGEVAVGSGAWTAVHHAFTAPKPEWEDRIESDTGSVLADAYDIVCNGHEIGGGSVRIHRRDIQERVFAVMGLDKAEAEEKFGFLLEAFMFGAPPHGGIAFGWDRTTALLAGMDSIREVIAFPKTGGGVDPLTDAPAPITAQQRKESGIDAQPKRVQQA
Briefly: Assay for Asp RNA synthetase-1 from Mycobacterium tuberculosis. It counts as functional. Set-up: scale not given: direction of the effect not stated beside the values. Conditions: 30 µM.

Assay [2] deals with Shiga toxin 2 (Escherichia coli O157:H7) (UniProt P09385+P09386). Briefly: E. coli 0.157:H7 Shiga Toxin SOP - stx2 screening assay. It counts as functional. Also on record: scale not given: direction of the effect not stated beside the values. To be noted: 30 µM.

With `O=C(C1CCCc2[nH]ncc21)N1CCCC1` (centres undefined), the Percent Effect in assay [1] was 2.61%; in assay [2], -4.59%.

As to `CCNC(=O)CN1CCCN(C(=O)C2CCCc3[nH]ncc32)CC1` (centres undefined), the Percent Effect in assay [1] is -3.09%; in assay [2] it was -2%.

For the compound `CCc1nc(C(=O)N2CCCC2)nn1-c1ccccc1Cl`, the Percent Effect in assay [1] was -1.24%; in assay [2], 6.73%.

As to `Cc1nccc(-c2cccc(NCC(=O)N3CCc4sccc4C3)c2)n1`, the values for the Percent Effect in assay [1] and in assay [2] were -0.955% and 8.31%, respectively.

Regarding `Cc1cc(CN(C)C(=O)NCc2cccc(N3CCCC3=O)c2)no1`, the Percent Effect was -2.4% in assay [1] and -15% in assay [2].

Turning to `COc1ccc(OCCCNC(=O)NCc2csc(C)n2)cc1`, the figures for the Percent Effect in assay [1] and in assay [2] were -1.75% and -17%, respectively.

Turning to `CCN1CC(C(=O)NC(C)(C)CC(C)(C)C)CC1=O` (centres undefined), the Percent Effect was 2.27% in assay [1] and -6.14% in assay [2].

For `Cc1cc(C)n(CCC(=O)N2CCC(c3nc(C(C)C)no3)CC2)n1`, the Percent Effect in assay [1] was 2.47%; in assay [2], -18.2%.

Consider `CCc1nc(CN2CCOC(Cn3nc(C)nc3C)C2)no1` (centres undefined), for which the Percent Effect worked out at 3.17% in assay [1] and 28.4% in assay [2].

As for `Cc1nn(C)c2cn(C(C)C(=O)NCc3cccnc3)nc12` (centres undefined), the Percent Effect was -1.71% in assay [1] and -24.9% in assay [2].

As to `COc1cc(C)sc1C(=O)N1CCC(Nc2cccnc2)CC1`, the Percent Effect in assay [1] is -3.37%; in assay [2], -50.2%.

As to `COc1cccc(CNC(=O)N2CCN(Cc3cc(C)on3)CC2)c1`, the values for the Percent Effect in assay [1] and in assay [2] were -2.94% and 4.64%, respectively.

Consider `CCn1cc(CN(C)S(=O)(=O)c2ccc(NC(C)=O)cc2)cn1`, for which the Percent Effect in assay [1] was 2.64%; in assay [2] it was -65.2%.

As to `COCCCNC(=O)CN(C)C(=O)c1cc(C)ccc1N(C)C(C)C`, the values for the Percent Effect in assay [1] and in assay [2] were 1.84% and 4.69%, respectively.

Take `COCCN1CCC(CNC(=O)c2cc(C)cc(C)c2)C1` (centres undefined): the Percent Effect in assay [1] was -2.92%; in assay [2], -3.77%.

`Cc1nc(CN2C(=O)COC3(CCN(Cc4nccs4)CC3)C2C)cs1` (centres undefined): the Percent Effect in assay [1] is -2.21%; in assay [2], -29.4%.

Take `Cn1cnnc1C1CCCN(C(=O)c2n[nH]c3ccccc23)C1` (centres undefined): the Percent Effect in assay [1] is -3.14%; in assay [2] it was -4.11%.

As for `Cc1ccc(CN(C)C(=O)CN2CC(n3cccn3)C2)o1`, the Percent Effect in assay [1] was 1.26%; in assay [2], -26.8%.

As for `Cc1cnn(CC2CCCCN2CCn2cncn2)c1` (centres undefined), the Percent Effect is -2.34% in assay [1] and -38% in assay [2].

As to `CCc1c(C)sc(NC(=O)CN2CCN(CC)CC2)c1C(=O)OC`, the results for the Percent Effect in assay [1] and in assay [2] were -1.36% and -31.3%, respectively.

With `Cc1nc(C)n(CC2CCCN(CCOc3cccc(C#N)c3)C2)n1` (centres undefined), the Percent Effect is 2% in assay [1] and 12.2% in assay [2].

On to `CCn1c(NCc2ccco2)nc2c(C)nn(C)c2c1=O`, for which the Percent Effect is -3.66% in assay [1] and -41.1% in assay [2].

With `CCOCC1CN(Cc2ccc(OC)cc2)Cc2nn(C)cc21` (centres undefined), the Percent Effect was 11.4% in assay [1] and -5.58% in assay [2].

As to `Cc1nc(CN2C(=O)C[C@H]3[C@H]2CCN3C2CCOCC2)cs1`, the Percent Effect was -3.97% in assay [1] and 9.23% in assay [2].

Turning to `O=C(NCc1nnc2n1CCCCC2)N1CCc2sccc2C1`, the figures for the Percent Effect in assay [1] and in assay [2] were -4.29% and -45.2%, respectively.

On to `CN(c1ccncn1)C1CC2(CCN(C(=O)c3ccsc3)C2)C1` (centres undefined), for which the Percent Effect was -8.13% in assay [1] and -32.2% in assay [2].

Consider `c1cnnc(N2CCCC2CNCc2cc[nH]n2)c1` (centres undefined), for which the Percent Effect is -3.63% in assay [1] and -20% in assay [2].

For `O=C(NCC1CC1)C1=NOC2(CCN(S(=O)(=O)c3cccs3)C2)C1` (centres undefined), the Percent Effect in assay [1] is 2.15%; in assay [2], -4.25%.

For the compound `Cn1c(Cn2ccnc2)nnc1C1CCN(C(=O)C2(C)CC2)CC1`, the Percent Effect in assay [1] was -0.661%; in assay [2], -12.1%.

On to `COc1cccc(C2CC(=O)Nc3nc(N4CCOCC4)sc32)c1OC` (centres undefined), for which the Percent Effect was 63.4% in assay [1] and -3.76% in assay [2].

As to `NC(=O)c1cnn2c1NCC(CNCCc1ccco1)C2` (centres undefined), the Percent Effect in assay [1] came out at 0.367%; in assay [2], 26.6%.

Regarding `COc1ccc(CCN2CCCC(Cn3nc(C)nc3C)C2)cc1` (centres undefined), the values for the Percent Effect in assay [1] and in assay [2] were -3.48% and -52.1%, respectively.

`CS(=O)(=O)CCC(=O)NC1(c2cccc(Br)c2)CC1`: the Percent Effect in assay [1] turned out to be 5.45%; in assay [2], 3.23%.

For `Cn1cnnc1C1CCN(c2cncc(-n3cccn3)n2)CC1`, the Percent Effect in assay [1] was 0.324%; in assay [2] it was -33.6%.

In the case of `CCCc1nc(C)c(C(=O)NS(=O)(=O)c2ccc(C#N)cc2)s1`, the Percent Effect worked out at 0.836% in assay [1] and 8.1% in assay [2].

Regarding `CC1(C)CC(N(Cc2ccccc2)Cc2cccnc2)CC(C)(C)N1`, the Percent Effect was -4.09% in assay [1] and -6.83% in assay [2].

Regarding `COc1ccc(-n2ccc(C(=O)N3CCN(C)CC3C)n2)cc1` (centres undefined), the Percent Effect in assay [1] was -10.9%; in assay [2], -0.158%.

On to `O=C(C1CCC1)N1CCCC1c1nnc2n1CCCCC2` (centres undefined), for which the Percent Effect in assay [1] was -0.296%; in assay [2] it was -16%.

On to `CSCc1cccc(S(=O)(=O)N2CCC(C)CC2)c1`, for which the Percent Effect in assay [1] was -1.92%; in assay [2], 4.74%.

As to `O=C(c1cccnc1N1CCOCC1)N1CCCC1Cn1cccn1` (centres undefined), the results for the Percent Effect in assay [1] and in assay [2] were -2.94% and 31.6%, respectively.

`Cc1nc(CN2CCCCC2Cn2cncn2)nc2ccccc12` (centres undefined): the Percent Effect in assay [1] is 1.73%; in assay [2], -15.2%.

Regarding `CC(C)(C)c1cn2nc(N3CCCC3Cn3cncn3)sc2n1` (centres undefined), the Percent Effect is -3.59% in assay [1] and -12.7% in assay [2].

For the compound `CN(C)C[C@H]1OC[C@@H]2CCN(C(=O)c3ccco3)C[C@@H]21`, the results for the Percent Effect in assay [1] and in assay [2] were -2.13% and -9.03%, respectively.

As to `O=C(NCc1cc(=O)n2c(n1)CN(CC1CCOC1)CCC2)C1CC1` (centres undefined), the Percent Effect in assay [1] is -1%; in assay [2], -24.3%.

With `CCCn1nc2c(cc1=O)CN(CC(=O)Nc1ccncc1)CC2`, the Percent Effect in assay [1] was 2.52%; in assay [2], -19.5%.

On to `CC(C)(C)SCCCC(=O)N1CCC(Nc2cccnn2)CC1`, for which the figures for the Percent Effect in assay [1] and in assay [2] were -1.23% and -5.49%, respectively.

As to `CC(C)(C)c1noc(CN2CCCN(Cc3cccs3)CC2)n1`, the values for the Percent Effect in assay [1] and in assay [2] were -4.01% and -1.06%, respectively.

For the compound `O=C(O)c1csc(S(=O)(=O)Nc2cccc(OC(F)F)c2)c1`, the results for the Percent Effect in assay [1] and in assay [2] were -0.5% and -13.1%, respectively.

As to `Cc1ccc(C(=O)N(C)Cc2cc(Br)cs2)c(=O)[nH]1`, the figures for the Percent Effect in assay [1] and in assay [2] were 0.749% and -3.88%, respectively.

On to `Cc1csc(NC(=O)CN(C)CC2CCCN2c2cccnn2)n1` (centres undefined), for which the figures for the Percent Effect in assay [1] and in assay [2] were 3.48% and -23.1%, respectively.

As to `COc1cc(NC(=O)c2ccccc2F)c(C(=O)N(C)C)cc1OC`, the results for the Percent Effect in assay [1] and in assay [2] were 8.8% and -68.8%, respectively.

In the case of `COc1cccc(CN(C)Cc2cccc(C#N)c2)c1OC`, the figures for the Percent Effect in assay [1] and in assay [2] were -1.23% and 14.1%, respectively.
